Sampled rows, rich in hits. Any-hit rate of the full collection: about 10%.
GPT2 inh: blocks human glutamate pyruvate transaminase 2. hit rate 0.25% among 100,000. Recombinant GPT2, coupled pyruvate oxidase/HRP Amplex Red fluorescence. Potency, µM (doses to about 57.7 µM), most hits filed as inhibitors. AID 1671188. Q8TD30; also: nearly all actives have a fitted effect of over 60% in size
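GPT2 10ng/uL, a-KG 250uM, L-Ala 2mM, HEPES pH7.5 + 0.0001% Tween; 30 min RT. Then Amplex mix (PO/HRP/ThPP), 30 min RT dark, fluorescence. AOA 50uM used as positive control.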
NPR1 antag: blocks ANP-stimulated signaling of human Npr1 receptor; P16066; HEK293 hNpr1 GloSensor cGMP, ANP-stimulated luminescence; Potency, µM (doses to about 46.3 µM), usual class: inhibitors; hit rate 1.6% among 76,000; AID 1347048; calls by dose curve; also: nearly all actives have a fitted effect of over 60% in size
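HEK293 cells stably expressing human Npr1 and cGMP GloSensor pGS-40F, loaded 2 h with 2% GloSensor reagent, given compound 30 min at room temperature. Luminescence read before and 20 min after 0.1 nM hNppA.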
FLuc inh: Photinus pyralis luciferase inhibition. purified P. pyralis luciferase, luminescence, biochemical. Potency, µM (top dose mostly 115 µM), most hits filed as inhibitors. hit rate 2.5% among 76,000. AID 1347043; also: nearly all actives have a fitted effect of over 65% in size
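Cell-free enzyme assay, 10nM P. pyralis luciferase, luciferin and ATP each at 10uM. Inhibition profiled over a 6-point titration, read as luminescence.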
HEK293 tox: kills HEK 293 cells | hit rate 6.6% among 94,000 | HEK 293 viability, ATP luminescence (CellTiter-Glo), 48-72 h | Potency, µM (doses to about 115 µM), hits mostly inhibitors; also: nearly all actives have a fitted effect of over 60% in size
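Cells seeded first (HEK 293, 250 cells/well), then compound added by pintool. Incubation ran 48 or 72 hr at 37 degree Celsius. CellTiter-Glo was added and luminescence imaged after 10 min at room temperature.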
3T3 cytotox: kills NIH 3T3 cells; NIH 3T3 viability, CellTiter-Glo ATP luminescence, 48-72 h; Potency, µM (highest dose often 96.7 µM), most hits filed as inhibitors; hit rate 4.3% among 94,000; AID 1345082; also: nearly all actives have a fitted effect of over 55% in size
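Cells were seeded at 400 per well, treated with pin-transferred compound, and kept 48 or 72 hr at 37 °C before CellTiter-Glo addition and luminescence imaging of cellular ATP.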
Hits are given with their value; - = inactive; ? = inconclusive; . = no result shown. Unless noted, calls follow the shape of the dose curve; as a rule, active = well fitted curve in the direction sought with a large enough effect; inconclusive = small, poorly fitted or top-dose-only effect, or another doubt; inactive = no such curve, though single readings can be large; an effect the other way counts as inactive or inconclusive.

SMILES	GPT2 inh	NPR1 antag	FLuc inh	HEK293 tox	3T3 cytotox
CCn1ncc(N2CCCC(CC(=O)Nc3ccc(C)c(C)c3)C2)cc1=O (centres undefined)	-	-	-	?	?
CC(=O)Nc1cccc(-c2n[nH]c3c2CC(=O)N(CCOc2ccccc2)C3)c1	-	-	-	?	35.5µM
O=C(Nc1cccc(-c2nnc3n2CCCC3)c1)c1ccccc1	-	-	-	-	-
c1ccc2c(c1)COC1(CCNC1)CN2CC1CCCCC1 (centres undefined)	-	.	.	79µM	32µM
CC(C)c1ccc(CNC(=O)c2cc3n(n2)CC(c2ccc(Cl)cc2)OC3)cc1 (centres undefined)	-	-	-	32µM	28µM
O=C(NC1CCN(C(=O)c2ccc(-c3cccs3)cc2)CC1)c1ccccn1	-	.	.	?	?
O=C(NCCC1=CCCCC1)c1c(OCC2CC2)cc(=O)n2c1CCCCC2	-	-	-	-	?
CC1=C[C@@H](CNCc2cccnc2)[C@H](C(C)C)C[C@H]1Cc1nnc(-c2ccc(N(C)C)cc2)o1	-	?	-	18µM	?
O=[S+]([O-])(c1ccc(C(F)(F)F)cc1)N1CCC2(CC1)CC(c1cccc(C(F)(F)F)c1)=NO2	.	.	.	?	-
C[S+](=O)([O-])N1CCc2nc(-c3ccccc3)nc(-c3ccc(Cl)cc3)c2C1	-	-	-	-	-
CC(=O)N1CCC2(CC1)CN(C(=O)c1c[nH]c3ccccc13)Cc1ccccc1O2	-	.	.	?	?
COc1ccccc1-c1[nH]nc2ncc(-c3cccc(O)c3)nc12	-	-	-	40µM	?
O=C(Nc1cccc(-c2ccc(N3CCOCC3)nn2)c1)Nc1ccccc1C(F)(F)F	-	-	2.24µM	?	?
O=C(c1cccnc1)N1CCCC(n2cc(-c3nc(-c4ccccc4)no3)nn2)C1 (centres undefined)	-	?	-	?	-
Cc1c(-c2ccccc2F)[nH]c2ccc(CNC(=O)CCN3CCCO3)cc12	-	-	15.8µM	?	?
CCCC(=O)O[C@@H]1[C@@H]2[C@@H](OC(C)=O)[C@]3(C)C(=O)[C@H]4[C@@H](OC(C)=O)C(C)(C)C[C@H]4[C@]3(C)C(=O)[C@@]2(OC(C)=O)C[C@@H]1C	-	.	.	.	.
COc1ccc(C(=O)NC2CCN(c3cc(-c4ccccc4)[nH]n3)C2)cc1OC (centres undefined)	?	-	-	?	-
COc1ccccc1CCC(=O)Nc1cccc(-c2nnc3n2CCCC3)c1	?	-	-	?	-
O=c1n(-c2ccc(F)cc2F)nc2n1CCN(Cc1ccccc1)C2	-	-	?	3.16µM	6.31µM
CN(CCNC(=O)C1(CCO)CC12CCOCC2)C1CCCCC1 (centres undefined)	-	.	.	-	-
CC[C@H]1CN(C(=O)Nc2cccc(C(F)(F)F)c2)CC[C@H]1CC(=O)Nc1ccccc1	?	-	-	50.1µM	?
O=C(NCc1c[nH]c2ncccc12)c1cccnc1	-	-	-	-	-
COc1ccccc1-c1ccc(C(=O)N2CCC(C(=O)NCc3cccc(Cl)c3)CC2)cc1	-	.	.	20µM	?
O=C(NCCc1ccccc1F)c1cn2cc(-c3ccccc3)sc2n1	-	.	.	-	?
COc1ccc(CN2C(=O)[C@@H]3C[C@@H](CN3Cc3ccccc3Cl)Oc3ccccc32)cc1	-	-	-	39.8µM	44.7µM
SMILES	GPT2 inh	NPR1 antag	FLuc inh	HEK293 tox	3T3 cytotox
COc1ccc2[nH]c(C[C@@H]3C[C@@H](C(C)C)[C@H](CNCc4cccnc4)C=C3C)nc2n1	-	-	-	63.1µM	89.1µM
Cn1ncc2c(C(=O)NCC(=O)OC(C)(C)C)cc(-c3ccccc3C(F)(F)F)nc21	.	.	.	45µM	?
COc1ccccc1CC(=O)N1CCCc2ncc(C(=O)Nc3nc(C)cs3)cc21	-	-	-	?	?
O=C(CCC1CCCC1)N1CCCC(c2noc(COc3ccccc3)n2)C1 (centres undefined)	-	-	-	?	?
Cc1ccncc1NC(=O)CC1=C2CCCCC2N(Cc2ccc(F)cc2)C1=O (centres undefined)	-	.	.	?	?
Cn1nc(-c2ccncc2)cc1NC(=O)Cc1ccccc1	-	.	.	-	?
Cc1ccc(OCCC2CCN(C(=O)c3ccoc3)C2)cc1 (centres undefined)	-	-	-	?	?
O=C(NCCCc1ccccc1)C1CCCCN1Cc1ccc(-c2ccsc2)cc1 (centres undefined)	-	.	.	?	35µM
COc1ccccc1CNC(=O)C1CCCN1Cc1ccc(-c2cc(C)cc(C)c2)cc1 (centres undefined)	-	.	.	40µM	40µM
CC(C)n1cc(CN2CCCC23CCN(c2ccc(C(F)(F)F)cn2)CC3)cn1	-	?	-	?	?
COc1ccccc1N1CCCc2ncc(C(=O)NCCOc3ccccc3)cc21	-	-	-	100µM	89µM
O=C1[C@@H]2C[C@@H](O)CN2C2(CN(Cc3ccccn3)C2)C(=O)N1Cc1ccccc1Cl	?	-	-	-	?
COc1ccc(CC(=O)N2CCN(c3nccc(Nc4ccccc4Cl)n3)CC2)cc1	-	.	.	?	40µM
Cc1cccc(N2Cc3c(NCCCc4ccccc4)ncnc3N(C)CC2=O)c1	?	.	.	?	44.7µM
Cc1nnc(CN2CCC3(C2)C(=O)N(C)C(=O)N3C)o1 (centres undefined)	?	.	.	-	-
COc1ccc(-c2cnc3[nH]cc(CC(=O)Nc4cccc(F)c4)c3c2)cc1	-	-	-	?	?
CN(C)CCN(C)C(=O)c1ccc2c(c1)NC(C)(COc1ccccc1)CO2 (centres undefined)	-	-	-	?	89µM
COc1cccc(CN2Cc3nc(-c4ccccc4)ccc3OCC2=O)c1	-	-	-	79µM	?
O=C(NCC1CCN(c2cc(-c3ccc(F)cc3)[nH]n2)CC1)c1n[nH]c2c1CCCC2	?	?	?	40µM	35µM
COc1cc(NC(=O)c2cc3c(=O)[nH]c(C)cn3n2)cc(OC)c1OC	-	-	?	-	?
O=C(c1ccc2nc(-c3ccncc3)oc2c1)N1CCOCC1	-	.	.	-	-
CC1CCN([C@@H]2[C@H](O)[C@H](CO)O[C@@H]2CNC(=O)c2ccc(F)c(Cl)c2)CC1	-	-	-	-	-
COc1ccc(-c2cc(N3CCCN(C(=O)c4cccc(F)c4)CC3)n[nH]2)cc1	-	-	-	?	-
Cc1ccc(OCc2nc(C3CCN(C(=O)NCc4ccccc4)C3)no2)cc1 (centres undefined)	?	.	.	45µM	?
COc1ccc(Nc2nc(-c3c(C)noc3C)cc3cc(CN(C)C)oc23)cn1	-	-	-	79µM	79µM
Cc1ccc(NC(=O)c2ccc3c(c2)N(C)C2CCCCCN2C3=O)cc1F (centres undefined)	-	-	-	32µM	?
